Compound activity (PubChem BioAssay)
p53 reactivator: qHTS assay for re-activators of p53 using a Luc reporter; Potency, µM (top dose mostly 92.2 µM), inactives show at the highest dose activity change, positive = activation, hits mostly activators; 320,000 tested, 0.063% active; H1299 p53-A138V BP100-luciferase reporter, luminescence, 24 h; also: potency is read from the fitted curve at half-maximal effect; % of control where 0% means no effect; nearly all actives have a fitted effect of over 45% in size
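p53-null H1299 cells stably carrying temperature-sensitive p53-A138V and a BP100-luciferase reporter were pinned with compounds (4-point, 1:5 series) and held 24 hrs at 37 deg C. Luminescence was read 10 min after detection reagent.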
ClpP mod: qHTS Assay for Activators of ClpP. ATP-dependent Clp protease proteolytic subunit (Bacillus subtilis (strain 168)), P80244. purified B. subtilis ClpP, FRET peptide cleavage, 20 min. Potency, µM (series often up to 57.5 µM), inactives show at the highest dose activity change, negative = active. 340,000 tested, 1.9% active; active = well fitted falling curve with a large enough effect; inconclusive = small, poorly fitted or top-dose-only effect; inactive = no such curve, though single readings can be large or run the other way; also: potency is read from the fitted curve at half-maximal effect; the source files actives as falling curves though it sought activators and does not explain the sign; nearly all actives have a fitted effect of over 65% in size
Target sequence (P80244 whole entry, looked up): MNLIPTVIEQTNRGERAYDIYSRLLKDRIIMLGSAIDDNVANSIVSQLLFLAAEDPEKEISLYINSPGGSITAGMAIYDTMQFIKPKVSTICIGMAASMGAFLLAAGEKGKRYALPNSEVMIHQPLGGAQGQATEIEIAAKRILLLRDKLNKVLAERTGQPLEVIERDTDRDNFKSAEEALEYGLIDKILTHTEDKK
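Buffer: 100 mM Tris/HCl pH8, 100 mM KCl, 0.05% low protease BSA, 2.5% glycerol, 0.01% Tween-20. ClpP 10 microg/mL final; 20 min RT; delta FRET normalized to ADEP and DMSO controls.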
miR-21 act: qHTS Assay for Modulators of miRNAs and/orActivators of miR-21; HeLa miR-21 FLuc reporter, luciferase, 48 h; Potency, µM (doses to about 38.3 µM), without a hit: top-dose activity change, positive = activation, hits mostly activators; 340,000 tested, under 10 active;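 also: % of control where 0% means no effect; miR-21 action dims this reporter so a rising signal means less miR-21 action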
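Luminescence from a firefly luciferase reporter carrying a miR-21 binding site downstream, stably expressed under a CMV promoter in HeLa cells that make miR-21 endogenously, reports miRNA modulation after 48 h compound exposure up to approximately 40uM final.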
Nrf2 ARE act: qHTS of Nrf2 Activators | 410,000 tested, 0.31% active | AID 624171, 2012 | AREc32 ARE-luciferase reporter (MCF7-derived line), luminescence, 24 h | Potency, µM (titrated, usually from 46.1 µM), without a hit: at the highest dose activation, actives largely listed as activators; also: potency is read from the fitted curve at half-maximal effect; % of control where 0% means no effect; nearly all actives have a fitted effect of over 65% in size
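Quantitative high-throughput format: AREc32 reporter cells, 1000 per well, received compound by pin transfer and were incubated 24 hr at 37 deg C, 5% CO2, before Steady-Glo luminescence detection.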
A549 tox: Nrf2 qHTS screen for inhibitors: counterscreen for cytotoxicity; 390,000 tested, 0.16% active; A549 ARE-Fluc cells, CellTiter-Fluor viability, 18-24 h; Potency, µM (titrated, usually from 46 µM), for the others: at the top dose activity change, negative = cytotoxicity, hits mostly inhibitors; also: potency is read from the fitted curve at half-maximal effect; % is scaled to controls: 0 for no effect and ±100 for the full control effect
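Cytotoxicity counterscreen: CellTiter-Fluor fluorescence was measured in A549 ARE_Fluc cells after 18-24 h of compound exposure in a concentration series. The subsequent BugLite luminescent read reports ARE-luciferase activity.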
Nrf2 inh: Nrf2 qHTS screen for inhibitors; A549 ARE-Fluc reporter, luciferase luminescence, 18-24 h; Potency, µM (doses to about 46 µM), inactives show at the highest dose activity change, negative = inhibition, most hits filed as inhibitors; 360,000 tested, 2.1% active; AID 504444, 2011; also: potency is read from the fitted curve at half-maximal effect; % is scaled to controls: 0 for no effect and ±100 for the full control effect; nearly all actives have a fitted effect of over 60% in size
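Quantitative HTS in A549 cells stably bearing an antioxidant response element-firefly luciferase construct. Inhibition of Nrf2-driven transcription was scored by luminescence after 18-24 h of compound exposure at 37 °C.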
* hit, by the source's call; ? = inconclusive; nt = not tested or not shown; [ ] = dose if it differs, or a comment. A selection: hits, their analogues and other compounds. The true share with any hit is near 3.7%. Unless noted, calls follow the shape of the dose curve; as a rule, active = well fitted curve in the direction sought with a large enough effect; inconclusive = small, poorly fitted or top-dose-only effect, or another doubt; inactive = no such curve, though single readings can be large; an effect the other way counts as inactive or inconclusive.

SMILES	p53 reactivator	ClpP mod	miR-21 act	Nrf2 ARE act	A549 tox	Nrf2 inh
O=C(Nc1ccc(Cc2ccncc2)cc1)C1CCC(N2C(=O)C3C4C=CC(C5CC45)C3C2=O)CC1 (stereo not given)	-4%	-3%	6%	0%	?	18µM*
Cc1ccc(CCNS(=O)(=O)c2c(C)nc3sc(C)c(C)n3c2=O)cc1	nt	6.3µM*	1%	-1%	6%	9%
COc1ccc(-c2onc(C)c2C)cc1S(=O)(=O)N1CCN(c2ccc(Cl)cc2)CC1	nt	-2%	-6%	-1%	-8%	?
CCc1ccc(S(=O)(=O)c2nnn(-c3ccc(F)cc3)c2N)cc1	nt	1%	13%	-1%	-4%	13µM*
COc1nc(-c2cccs2)cc(-c2ccc(C)cc2)c1C#N	5%	4µM*	-2%	15%	-11%	nt
O=c1[nH]c(CN2CCN(S(=O)(=O)/C=C/c3ccccc3)CC2)nc2ccccc12	-6%	nt	-1%	-1%	-4%	?
CC1CCCCC1NC(=O)NC(=O)CCl (stereo not given)	-26%	nt	19%	14µM*	-10%	0%
CN1/C(=C\C(=S)NC(=O)c2cccc(Br)c2)C(C)(C)c2ccccc21	5%	-2%	14%	3%	-14%	21µM*
CCOC(=O)C(C)N1C(=O)S/C(=C/c2ccc3c(c2)n(C)c(=O)n3C)C1=O (stereo not given)	2%	-3%	2%	?	-6%	21µM*
C=CCN1C(=O)/C(=C\c2ccco2)C(C(=O)OC)=C1C	1%	1%	1%	?	0%	8%
CCCCNc1nc2c(S(=O)(=O)c3ccc(Cl)cc3)nnn2c2ccsc12	nt	2%	-12%	0%	0%	-10%
CCCc1cc(=O)[nH]c(Nc2ccccc2O)n1	nt	-1%	-2%	11µM*	0%	0%
O=C(Cn1cc(CNC(=O)c2ccccc2)nn1)Nc1cc(C(F)(F)F)ccc1Cl	nt	nt	nt	nt	0%	8%
CCCc1ccc(C2C3=C(CC(C)(C)CC3=O)NC3=C2C(=O)c2ccccc23)cc1 (stereo not given)	-16%	0%	?	0%	?	8.2µM*
CC(C)(C)NC(=O)COc1ccc(CNc2ncn[nH]2)cc1	-1%	nt	0%	0%	1%	-7%
CCN(CC)CCNC(=O)c1ccc2c(c1)NC(=O)C(CS(=O)(=O)Cc1cccc(Br)c1)N2 (stereo not given)	nt	7.9µM*	-3%	1%	-2%	nt
CN(CC(=O)Nc1ccc(F)cc1)C(=O)c1cccc(S(=O)(=O)N2CCN(c3ccc(F)cc3)CC2)c1	-2%	1%	nt	1%	-22%	21µM*
COc1ccccc1NS(=O)(=O)c1cc(C(=O)NC2CCN(Cc3ccccc3)CC2)ccc1C	nt	0%	nt	0%	?	5.8µM*
COc1ccc(N2CCN(S(=O)(=O)CCNC(=O)COc3ccccc3)CC2)cc1	2%	18µM*	nt	-1%	-3%	2%
Cc1ccccc1S(=O)(=O)NC(=O)C1(C)CCN1C(=O)c1cccc2ccccc12 (stereo not given)	nt	0%	nt	0%	nt	nt
COc1ccc(N2CCN(C(=O)C(C)n3nc(C)c4sc5ccccc5c4c3=O)CC2)cc1 (stereo not given)	nt	-2%	?	0%	-21%	-8%
CCN(CC)c1nc(SCCOC(=O)Nc2ccccc2)nc(N(CC)CC)n1	?	-3%	-27%	3%	?	21µM*
COc1cccc(N2CCN(c3ncnc4c3cnn4-c3ccc(C)cc3C)CC2)c1	-8%	-29%	?	-5%	?	18µM*
O=c1c2ccccc2cnn1-c1ccc(Cl)cc1	25µM*	-6%	-34%	7%	0%	nt
CCCCCC(=O)NNC(=O)c1ccc(F)cc1	-4%	2.8µM*	-6%	0%[9.22 µM]	-2%	4%
SMILES	p53 reactivator	ClpP mod	miR-21 act	Nrf2 ARE act	A549 tox	Nrf2 inh
Cc1ccc(-c2nc(C(=O)NCC3CCCO3)cc3c2[nH]c2ccccc23)cc1 (stereo not given)	-1%	4%	23%	4%	-18%	?
CCCCn1c(N)c(N(CCOC)C(=O)c2ccc(Cl)c(S(=O)(=O)N3CCCCC3)c2)c(=O)[nH]c1=O	-10%	32µM*	nt	-1%	-7%	9%
O=C(NCCc1c[nH]c2ccccc12)C(=O)NCC1OCCN1S(=O)(=O)c1ccc(Cl)cc1 (stereo not given)	4%	1%	27%	-1%	-12%	23µM*
COc1ccc(-n2c(=S)[nH]c3cc(C(=O)NC4CCCCC4)ccc3c2=O)c(OC)c1	7%	1%	-10%	0%	-15%	15µM*
COc1ccc(-c2cc(C(F)(F)F)nc(NCCc3ccccc3)n2)cc1	nt	4%	-3%	0%	?	?
Cc1cccc(NC(=O)CSc2nc3ccccc3c(=O)n2C)c1C	nt	-2%	nt	-1%	nt	nt
Cc1ccc(C(=O)Nc2ccc3oc(-c4cccnc4)nc3c2)c(Cl)c1	nt	?	-12%	0%	6%	-13%
COc1ccc(C(C(=O)NC(C)(C)C)N(C[C@H]2CC[C@@H]([C@@H]3CC[C@H](CO)O3)O2)C(=O)c2ccccc2)cc1 (stereo not given in full)	-5%	2%	nt	-1%	-4%	7%
C=CCN(CC=C)C(=O)COC(=O)c1ccc(Sc2ncn[nH]2)c([N+](=O)[O-])c1	-3%	nt	0%	-1%	1%	-7%
CC(=O)C1=C(c2ccc(Cl)cc2)N(C(C)=O)n2c(nnc2C2CCCCC2)S1	nt	-3%	0%	3%	8%	nt
Cc1cccc(Oc2nc3c(c(=O)n(C)c(=O)n3C)n2C)c1C	nt	0%	1%	0%	-4%	3%
COc1ccc(NC(=O)CSc2nc3c([nH]c4ccccc43)c(=O)n2-c2ccccc2)c(OC)c1	nt	?	-11%	4%	-4%	nt
COc1ccc(C(=O)NNc2ncnc3c2cnn3-c2cccc(Cl)c2)cc1OC	nt	-1%	-11%	1%	?	nt
Cc1cc(C)n2ncc(C(=O)NCC(C)C)c2n1	nt	nt	nt	nt	12%	-6%
CCn1nc(C)c(/C=N/NC(=O)c2ccoc2C)c1C	3%	16µM*	-40%	0%	5%	nt
Nc1c2c(nc3ccccc13)N(c1ccccc1)CC2	3%	16µM*	-10%	9%	-4%	1%
O=C(Nc1ccc2c(c1)OCCO2)c1ccccn1	-7%	0%	11%	0%	-5%	?
Cc1ccc(N(C(C)C(=O)Nc2cc(Cl)ccc2Oc2ccccc2)S(C)(=O)=O)cc1 (stereo not given)	-3%	-1%	22%	2%	0%	21µM*
